Measured values: PubChem BioAssay
Activity calls are given as the source filed them.

Tests used:
[1] = binders of probe aFSTL3 on microarray, primary screen, stem cell growth factor project, biochemical, small-molecule microarray, fluorescence 635/667 (AID 1064); conditions: higher = more signal;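 further: measures binding of the biotinylated anti-FSTL3 antibody to printed compounds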
[2] = binders from COS7 lysate, DM2A8 probe, primary screen, torsin A project, cell lysate, small-molecule microarray, fluorescence 635/667 (AID 1065); conditions: higher = more signal, COS7 lysate expressing mutant human TOR1A
[3] = binders of probe aFGF2 on microarray, primary screen, stem cell growth factor project, biochemical, small-molecule microarray, fluorescence 635/667 (AID 1067); conditions: higher = more signal;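 further: measures binding of biotinylated aFGF2 protein to printed compounds on slides; z-score merges feature fluorescence and signal-to-noise across triplicate slides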
[4] = binders of probe aFGF10 on microarray, primary screen, stem cell growth factor project, biochemical, small-molecule microarray, fluorescence 635/667 (AID 1071); conditions: higher = more signal;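 further: score merges 667 nm spot intensity and signal to noise from triplicate slides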
[5] = molecular target: Neurogenic locus notch homolog protein 2 (Homo sapiens) (UniProt Q04721); assay: Notch2 binders on small-molecule microarrays, primary screen, biochemical, small-molecule microarray, 635 nm fluorescence, stem cell growth factors (AID 1073); conditions: Notch2 binding, higher = more signal
Sequence of Neurogenic locus notch homolog protein 2 (Homo sapiens) (Q04721 whole entry, looked up, canonical isoform): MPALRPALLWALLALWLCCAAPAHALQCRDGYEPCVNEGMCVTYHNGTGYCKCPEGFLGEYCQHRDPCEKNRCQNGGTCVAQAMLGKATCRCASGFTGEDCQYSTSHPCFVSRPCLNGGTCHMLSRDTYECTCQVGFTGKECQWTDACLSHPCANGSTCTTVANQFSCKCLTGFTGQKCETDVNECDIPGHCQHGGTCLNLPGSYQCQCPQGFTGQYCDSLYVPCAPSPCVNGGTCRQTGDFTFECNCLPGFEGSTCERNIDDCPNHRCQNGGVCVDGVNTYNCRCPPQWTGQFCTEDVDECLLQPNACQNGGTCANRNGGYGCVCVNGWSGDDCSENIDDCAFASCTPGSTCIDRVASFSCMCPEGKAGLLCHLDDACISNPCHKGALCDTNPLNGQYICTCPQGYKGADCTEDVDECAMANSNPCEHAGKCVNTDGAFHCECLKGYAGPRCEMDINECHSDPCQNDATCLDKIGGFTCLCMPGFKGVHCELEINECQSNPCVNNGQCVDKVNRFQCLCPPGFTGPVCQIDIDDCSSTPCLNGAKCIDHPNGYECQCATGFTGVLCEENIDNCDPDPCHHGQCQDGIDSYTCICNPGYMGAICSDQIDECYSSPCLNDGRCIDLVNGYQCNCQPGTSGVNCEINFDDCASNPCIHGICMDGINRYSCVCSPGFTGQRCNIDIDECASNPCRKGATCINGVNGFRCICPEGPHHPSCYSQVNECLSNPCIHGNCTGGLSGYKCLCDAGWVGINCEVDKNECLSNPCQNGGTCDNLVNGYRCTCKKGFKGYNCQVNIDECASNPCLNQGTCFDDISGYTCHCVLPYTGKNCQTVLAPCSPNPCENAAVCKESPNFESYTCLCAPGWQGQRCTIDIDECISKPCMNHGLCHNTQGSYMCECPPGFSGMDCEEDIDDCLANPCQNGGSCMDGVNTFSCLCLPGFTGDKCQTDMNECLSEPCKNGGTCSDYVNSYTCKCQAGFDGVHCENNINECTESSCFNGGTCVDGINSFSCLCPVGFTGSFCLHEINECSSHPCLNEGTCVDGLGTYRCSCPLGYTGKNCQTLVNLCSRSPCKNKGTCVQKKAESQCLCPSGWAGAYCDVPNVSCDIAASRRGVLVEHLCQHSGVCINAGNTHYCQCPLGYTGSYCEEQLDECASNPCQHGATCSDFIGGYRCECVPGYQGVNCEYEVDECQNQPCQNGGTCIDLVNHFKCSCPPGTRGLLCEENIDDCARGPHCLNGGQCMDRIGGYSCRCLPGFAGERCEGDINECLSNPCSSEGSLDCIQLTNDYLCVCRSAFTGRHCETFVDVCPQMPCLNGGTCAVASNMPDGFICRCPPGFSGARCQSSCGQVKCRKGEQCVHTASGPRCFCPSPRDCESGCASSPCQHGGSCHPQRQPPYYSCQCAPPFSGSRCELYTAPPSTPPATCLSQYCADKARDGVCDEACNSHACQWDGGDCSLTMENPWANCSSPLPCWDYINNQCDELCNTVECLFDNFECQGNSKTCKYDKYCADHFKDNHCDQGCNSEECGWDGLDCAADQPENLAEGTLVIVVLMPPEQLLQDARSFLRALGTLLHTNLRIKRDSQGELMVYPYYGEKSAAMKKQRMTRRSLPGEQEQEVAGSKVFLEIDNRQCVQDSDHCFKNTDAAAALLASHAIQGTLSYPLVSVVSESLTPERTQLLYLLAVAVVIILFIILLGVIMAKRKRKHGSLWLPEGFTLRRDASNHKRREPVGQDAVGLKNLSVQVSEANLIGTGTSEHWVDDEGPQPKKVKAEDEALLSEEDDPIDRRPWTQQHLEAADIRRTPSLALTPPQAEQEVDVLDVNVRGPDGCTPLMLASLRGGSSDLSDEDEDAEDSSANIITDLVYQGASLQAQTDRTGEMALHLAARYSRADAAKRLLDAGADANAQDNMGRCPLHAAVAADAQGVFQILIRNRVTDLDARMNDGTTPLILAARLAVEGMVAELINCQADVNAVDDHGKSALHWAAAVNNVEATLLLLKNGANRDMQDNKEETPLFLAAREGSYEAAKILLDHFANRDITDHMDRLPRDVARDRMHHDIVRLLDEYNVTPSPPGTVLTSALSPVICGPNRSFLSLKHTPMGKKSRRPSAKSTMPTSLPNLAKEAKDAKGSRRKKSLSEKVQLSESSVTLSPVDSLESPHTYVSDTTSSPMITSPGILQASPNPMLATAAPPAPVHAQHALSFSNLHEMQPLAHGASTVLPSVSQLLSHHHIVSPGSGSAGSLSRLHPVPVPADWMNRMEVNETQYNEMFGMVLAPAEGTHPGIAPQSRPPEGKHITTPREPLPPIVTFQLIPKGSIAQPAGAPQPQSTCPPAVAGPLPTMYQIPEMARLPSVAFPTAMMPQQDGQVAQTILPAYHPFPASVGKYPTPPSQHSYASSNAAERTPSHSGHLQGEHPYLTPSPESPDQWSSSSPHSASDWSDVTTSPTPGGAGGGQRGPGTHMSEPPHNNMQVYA

[6] = molecular target: Pro-neuregulin-1, membrane-bound isoform (Homo sapiens) (UniProt Q02297); assay: NRG1 binders on small-molecule microarrays, primary screen, psychiatric disease protein project, biochemical, small-molecule microarray, fluorescence 635/667 (AID 1075); conditions: NRG1 binding, 635 nm fluorescence, higher = more signal;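 further: score combines 667 nm spot fluorescence with signal to noise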
[7] = test system: Neuregulin-1 EGF-like domain; assay: binders of neuregulin-1 EGF-like domain, primary screen, biochemical, small-molecule microarray, 635 nm fluorescence (AID 1081); conditions: small-molecule microarray binding, higher = more signal;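 further: binding of the protein to compounds printed on small-molecule microarray slides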
[8] = FRG1 promoter luciferase signal modulators, primary screen, FRG1 inhibition for FSHD, cell-based, C2C12 myotubes, firefly/Renilla luciferase, luminescence (AID 1084); conditions: higher = more signal, called active from +8 up or from −8 down
[9] = binders of probe aFST on microarray, primary screen, stem cell growth factor project, biochemical, small-molecule microarray, fluorescence 635/667 (AID 1086); conditions: higher = more signal;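 further: score merges 667 nm fluorescence with signal-to-noise of each printed compound spot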
[10] = binders of probe aHhip on microarray, primary screen, stem cell growth factor project, biochemical, small-molecule microarray, fluorescence 635/667 (AID 1087); conditions: higher = more signal;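 further: score merges spot fluorescence at 667nm with spot signal to noise ratio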
[11] = test system: PRMT1 (protein arginine N-methyltransferase 1); assay: PRMT1 binders on small-molecule microarrays, primary screen, biochemical, small-molecule microarray, 635 nm fluorescence (AID 1088); conditions: small-molecule microarray binding, higher = more signal;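 further: binding of Prmt1 protein to compounds spotted on small-molecule microarray slides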
[12] = yeast growth modulation, basal conditions, primary screen, YJM789 clinical isolate, OD600, 24 h (AID 1089);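 further: growth of clinical yeast isolate S. cerevisiae YJM 789 seeded 1000 cells per well; test concentration not given here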; conditions: S. cerevisiae YJM789 growth, higher = more signal, called active from +8 up or from −8 down
[13] = fission yeast growth modulation, primary screen, strain 972, OD600, 24 h, no modulator (AID 1090);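 further: basal condition with compound alone and no growth modifier present; test concentration not given here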; conditions: S. pombe 972 growth, higher = more signal, called active from +8 up or from −8 down
[14] = S. cerevisiae growth modulation with rapamycin, primary screen, strain BY4716, OD600, 96 h (AID 1091); conditions: higher = more signal, called active from +8 up or from −8 down; further: test concentration not given here
[15] = molecular target: Torsin-1A-interacting protein 2 (Homo sapiens) (UniProt Q8NFQ8); assay: LULL1 binders on small-molecule microarray, primary screen, cell lysate, human LULL1 lysate, 635/667 nm fluorescence (AID 1092); conditions: hLULL1 lysate binding, 635 nm fluorescence, higher = more signal;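 further: probe is lysate of COS7 cells overexpressing human LULL1; score merges per-feature 667 nm fluorescence with signal-to-noise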
[16] = E. coli growth modulation, two-sided OD650, primary screen, E. coli filamentation project, strain DRC41, 24 h (AID 1093); conditions: OD650, 24 h, higher = more signal, called active from +8 up or from −8 down;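 further: MC1000 strain lacking acrAB efflux and sulA so SOS filamentation is blocked; test concentration not given here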
[17] = small-molecule microarray binders of probe aLefty2, primary screen, biochemical, biotinylated probe, 635/667 nm fluorescence (AID 1094); conditions: higher = more signal;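 further: score merges spot fluorescence near 667 nm with spot signal-to-noise ratio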
[18] = test system: Noggin (protein binding on small-molecule microarray); assay: Noggin binders on small-molecule microarray, primary screen, biochemical, 635/667 nm fluorescence (AID 1095); conditions: 635 nm fluorescence, higher = more signal;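 further: score merges 667 nm feature fluorescence with signal to noise over triplicate slides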
[19] = molecular target: Neurogenic locus notch homolog protein 3 (Homo sapiens) (UniProt Q9UM47); assay: NOTCH3 binders on small-molecule microarray, primary screen, biochemical, 635/667 nm fluorescence (AID 1096); conditions: NOTCH3 binding, 635 nm fluorescence, higher = more signal
Sequence of Neurogenic locus notch homolog protein 3 (Homo sapiens) (Q9UM47 whole entry, looked up): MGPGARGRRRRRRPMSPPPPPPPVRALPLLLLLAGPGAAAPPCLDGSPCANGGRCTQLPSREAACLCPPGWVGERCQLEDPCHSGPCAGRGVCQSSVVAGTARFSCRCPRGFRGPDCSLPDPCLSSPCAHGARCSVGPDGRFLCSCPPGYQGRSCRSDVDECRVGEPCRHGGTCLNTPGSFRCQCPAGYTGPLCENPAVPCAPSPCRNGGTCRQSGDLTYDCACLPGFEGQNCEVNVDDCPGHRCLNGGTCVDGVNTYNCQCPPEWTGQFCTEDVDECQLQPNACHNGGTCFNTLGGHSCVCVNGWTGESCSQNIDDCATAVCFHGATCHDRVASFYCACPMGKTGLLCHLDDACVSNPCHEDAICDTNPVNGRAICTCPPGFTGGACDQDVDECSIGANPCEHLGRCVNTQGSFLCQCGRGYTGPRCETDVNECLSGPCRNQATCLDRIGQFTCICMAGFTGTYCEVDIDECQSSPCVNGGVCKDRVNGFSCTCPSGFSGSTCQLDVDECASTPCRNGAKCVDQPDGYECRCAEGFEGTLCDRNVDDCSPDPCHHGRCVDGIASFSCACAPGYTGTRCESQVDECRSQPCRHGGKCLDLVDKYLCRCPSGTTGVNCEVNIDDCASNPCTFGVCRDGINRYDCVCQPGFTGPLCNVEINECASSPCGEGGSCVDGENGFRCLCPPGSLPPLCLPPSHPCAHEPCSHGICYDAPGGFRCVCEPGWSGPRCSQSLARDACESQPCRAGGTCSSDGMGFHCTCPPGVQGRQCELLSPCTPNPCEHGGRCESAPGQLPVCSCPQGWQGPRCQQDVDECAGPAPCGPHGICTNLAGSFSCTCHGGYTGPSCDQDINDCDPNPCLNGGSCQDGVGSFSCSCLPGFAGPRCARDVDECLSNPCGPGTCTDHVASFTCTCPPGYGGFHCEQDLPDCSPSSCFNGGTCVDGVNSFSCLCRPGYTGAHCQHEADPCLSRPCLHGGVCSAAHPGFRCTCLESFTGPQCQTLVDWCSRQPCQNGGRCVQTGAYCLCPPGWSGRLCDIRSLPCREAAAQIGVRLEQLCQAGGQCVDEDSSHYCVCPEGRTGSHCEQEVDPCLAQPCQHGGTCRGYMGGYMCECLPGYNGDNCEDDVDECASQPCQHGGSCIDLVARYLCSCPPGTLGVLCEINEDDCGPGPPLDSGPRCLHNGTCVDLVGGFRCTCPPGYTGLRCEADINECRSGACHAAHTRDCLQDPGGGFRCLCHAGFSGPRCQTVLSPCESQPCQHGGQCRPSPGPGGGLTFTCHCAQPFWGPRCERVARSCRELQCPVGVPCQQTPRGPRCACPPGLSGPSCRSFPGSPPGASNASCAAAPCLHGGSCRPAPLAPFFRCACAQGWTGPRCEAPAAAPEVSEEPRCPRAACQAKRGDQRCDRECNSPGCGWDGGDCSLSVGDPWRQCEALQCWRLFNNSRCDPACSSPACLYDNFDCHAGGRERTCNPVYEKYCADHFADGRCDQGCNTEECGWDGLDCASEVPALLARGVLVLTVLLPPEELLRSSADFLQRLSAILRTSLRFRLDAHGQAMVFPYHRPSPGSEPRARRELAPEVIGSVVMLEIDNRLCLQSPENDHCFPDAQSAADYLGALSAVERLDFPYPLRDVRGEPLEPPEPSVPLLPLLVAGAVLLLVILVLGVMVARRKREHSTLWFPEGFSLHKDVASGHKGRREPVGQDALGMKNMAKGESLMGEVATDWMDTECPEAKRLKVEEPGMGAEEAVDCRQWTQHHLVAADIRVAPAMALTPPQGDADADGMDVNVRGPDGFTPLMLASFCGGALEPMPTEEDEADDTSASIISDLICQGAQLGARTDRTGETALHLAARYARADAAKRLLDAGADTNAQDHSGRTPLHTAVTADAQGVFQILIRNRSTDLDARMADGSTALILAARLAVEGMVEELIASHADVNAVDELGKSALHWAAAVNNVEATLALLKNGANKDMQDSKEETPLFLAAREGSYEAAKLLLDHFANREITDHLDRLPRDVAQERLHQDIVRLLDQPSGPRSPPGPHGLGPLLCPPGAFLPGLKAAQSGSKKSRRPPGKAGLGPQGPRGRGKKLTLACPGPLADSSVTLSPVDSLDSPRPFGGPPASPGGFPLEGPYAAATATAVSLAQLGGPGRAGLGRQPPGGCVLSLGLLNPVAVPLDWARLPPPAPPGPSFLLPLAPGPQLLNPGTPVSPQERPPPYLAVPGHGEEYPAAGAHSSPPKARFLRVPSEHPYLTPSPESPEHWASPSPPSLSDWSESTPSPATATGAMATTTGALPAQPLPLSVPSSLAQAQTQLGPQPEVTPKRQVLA

[20] = small-molecule microarray binders of probe aEGFR, primary screen, biochemical, biotinylated probe, 635/667 nm fluorescence (AID 1097); conditions: higher = more signal;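 further: probe is a biotinylated anti-EGFR antibody binding compounds printed on slides; score combines fluorescence near 667 nm and signal to noise of each spot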

Row | Structure (SMILES) | composite z-score [1] | composite z-score [2] | composite z-score [3] | composite z-score [4] | composite z-score [5] | composite z-score [6] | composite z-score [7] | z-score [8] | composite z-score [9] | composite z-score [10] | composite z-score [11] | z-score [12] | z-score [13] | z-score [14] | composite z-score [15] | z-score [16] | composite z-score [17] | composite z-score [18] | composite z-score [19] | composite z-score [20]
1 | CCOC(=O)C1=CC[C@@H](c2ccccc2C(F)(F)F)N(S(=O)(=O)c2ccc(C)cc2)C1 | 0.811 | 1.54 | 0.313 | 1.1 | 1.67 | 1.79 | 1.28 | -3.59 (inactive) | 0.997 | -0.0439 | 1.5 | -2.43 (inactive) | -0.598 (inactive) | 0.105 (inactive) | 2.63 | -0.607 (inactive) | 0.495 | 0.03 | 1.04 | 0.678
2 | [N-]=[N+]=Nc1ccccc1C[C@]1(C(=O)NCc2ccccc2)N=C(c2ccc(OCCCO)cc2)O[C@H]1c1ccccc1 | 0.0843 | 0.984 | 0.0898 | 0.584 | 1.61 | 1.86 | 1.2 | -2.1 (inactive) | 1.22 | 0.0515 | 1.56 | -0.623 (inactive) | 0.69 (inactive) | 17.8 (active) | 3.34 | 0.7 (inactive) | 0.206 | 0.383 | 1.12 | 0.048
3 | COCCOC(=O)N1C(=O)[C@@]2(c3cc(C#CC4(O)CCCCCC4)ccc31)[C@H](C(N)=O)[C@H]1C(=O)O[C@H](c3ccccc3)[C@H](c3ccccc3)N1[C@@H]2c1ccccc1OCCO | 0.591 | 1.71 | 0.121 | 0.859 | 1.25 | 0.735 | 1.3 | 0.129 (inactive) | 0.239 | 0.141 | 1.54 | 1.53 (inactive) | -0.0153 (inactive) | 4.1 (inactive) | 2.49 | 0.58 (inactive) | -0.484 | 1.09 | 1.08 | 0.445
4 | CC(=O)NCCCC[C@@H]1NC(=O)[C@@H]2C[C@H](C(=O)O)[C@H](c3ccc(O)cc3)N2C1=O | 0.736 | -1.54 | -0.174 | -1.07 | -1.09 | 0.78 | 1.42 | 0.785 (inactive) | -0.765 | -0.372 | -0.728 | 0.611 (inactive) | 1.36 (inactive) | 0.442 (inactive) | 2.17 | 0.129 (inactive) | 0.0208 | -1.42 | -1.27 | -0.322
5 | CCOC(=O)C1=C[C@@H](c2ccccc2)N(S(=O)(=O)c2ccc(C)cc2)[C@H]1c1cccc(Cl)c1 | 0.266 | 1.81 | 0.085 | 0.885 | 1.58 | 1.34 | 0.991 | -2.98 (inactive) | 1.02 | -0.0919 | 1.57 | 0.962 (inactive) | 1.71 (inactive) | 2.24 (inactive) | 2.67 | -0.913 (inactive) | 0.268 | 0.688 | 1.07 | 0.143
6 | C=CC[C@H](OC(=O)Nc1ccc(OC)cc1)c1ccc(O)c2ccccc12 | -0.471 | 0.38 | -0.0894 | 0.517 | 1.28 | 0.473 | 0.933 | 6.36 (inactive) | 0.0069 | 0.176 | 1.33 | -23.9 (active) | -19.5 (active) | -1.21 (inactive) | 2.08 | 0.364 (inactive) | 0.054 | 0.578 | 1.06 | -0.0509
7 | O=C1O[C@@H](c2ccccc2)[C@@H](c2ccccc2)N2[C@@H](c3ccccc3OCCO)[C@]3(C(=O)Nc4ccccc43)[C@@H](C(=O)NC[C@H](O)c3ccccc3)[C@H]12 | 0.421 | 0.98 | -0.0937 | 0.0718 | -0.843 | 0.551 | 1.2 | -2.8 (inactive) | -0.127 | -0.226 | 1.4 | 2.62 (inactive) | 1.68 (inactive) | 5.71 (inactive) | 2.69 | -0.467 (inactive) | -0.139 | -0.84 | -0.359 | -0.207
8 | NC(=O)N1C(=O)C2C(C1=O)C1C=C(c3ccc(CO)cc3)C2C(C2CC2)N1Cc1sc2ccccc2c1Cl (stereo not given) | -0.418 | 2.2 | 0.0433 | 1.17 | 1.19 | 1.6 | 1.28 | -1.27 (inactive) | 0.32 | 0.0623 | 1.54 | 2.22 (inactive) | -2.31 (inactive) | 0.266 (inactive) | 2.68 | 1.34 (inactive) | 0.0139 | 0.695 | 1.06 | -0.0271
9 | C=CCOC(=O)[C@@H]1[C@H]2C(=O)O[C@H](c3ccccc3)[C@H](c3ccccc3)N2[C@H](c2ccc(OCCOC(=O)[C@H]3C[C@H]4C(=O)N[C@@H](CCCCN(C)C)C(=O)N4[C@H]3c3cccc(OCCO)c3)cc2)[C@@]12C(=O)Nc1ccc(I)cc12 | 0.0594 | 1.24 | -0.0308 | 0.526 | 0.59 | 1.55 | 1.32 | 0.842 (inactive) | 0.312 | 0.064 | 1.56 | 0.95 (inactive) | 0.688 (inactive) | 3.87 (inactive) | 2.81 | 0.0565 (inactive) | -0.0216 | 1.03 | 1.08 | -0.105
10 | CC(C)CN1C(=O)[C@@]2(c3ccc([N+](=O)[O-])cc3)CC(=O)N(CC34CC5CC(CC(C5)C3)C4)[C@@H]2c2ccc(CO)cc21 | 0.311 | -1.76 | -0.186 | -0.34 | -0.602 | 0.251 | -0.594 | 0.0918 (inactive) | 0.0959 | -0.0994 | -0.297 | 0.275 (inactive) | 0.0569 (inactive) | -1.32 (inactive) | 0.295 | -1.55 (inactive) | -0.239 | -1.21 | -0.506 | -0.256
